TDP1 cell CPT = DT40-hTDP1 cell growth loss with CPT; chicken DT40 Tdp1-/-;hTDP1 cells + 20 nM CPT, ATP luminescence, 48 h; Potency, µM (top dose mostly 46.2 µM), inactives show at the top dose activity change, negative = growth inhibition, usual class: inhibitors; 12% of 420,000 active; also: potency is read from the fitted curve at half-maximal effect; nearly all actives have a fitted effect of over 55% in size
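Chicken DT40 Tdp1-/- cells complemented with human TDP1, 400 cells/well, exposed to compounds plus 20 nM camptothecin for at least 48 h at 37 C; viability read as ATP content by CellTiter-Glo luminescence.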
VP16 counter = Gal4-VP16 reporter inhibition counter-screen; Drosophila S2 Gal4-VP16 UAS-luciferase, luminescence, 20 h; Potency, µM (titrated, usually from 53.6 µM), without a hit: top-dose activity, negative = inhibition, most hits filed as inhibitors; 3.5% of 310,000 active;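 also: Gal4-VP16 expression switched on by copper sulfate through the metallothionein promoter; potency is read from the fitted curve at half-maximal effect; nearly all actives have a fitted effect of over 50% in size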
ELG1 repair inh = ELG1-dependent DNA repair inhibition | HEK293T ELG1-luciferase reporter, luminescence, 16 h; DNA damage induced by 5-fluorouridine | Potency, µM (doses to about 46.1 µM), for inactives: top-dose activity change, negative = inhibition, actives largely listed as inhibitors | 2.3% of 330,000 active; also: potency is read from the fitted curve at half-maximal effect; nearly all actives have a fitted effect of over 55% in size
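Cells (2,000 per well) received 5-fluorouridine plus test compound or DMSO and were incubated 16 hr at 37 °C, 5% CO2. Luciferase activity was read by luminescence 30 min after ONE-Glo addition; signal suppression marked inhibition of damage-induced ELG1 function.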
IL1B secr inh = inhibitors of inflammasome signaling (IL-1 beta secretion). 4.7% of 360,000 active. THP-1 LPS/ATP IL-1B secretion, AlphaLISA, 16 h; stronger effect = lower value. activity change, % at 57.5 µM; in the data active = activity change below about -50%; inconclusive = mostly about -30% to -49%
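THP-1 cells pretreated 1 hr with compounds (up to 57.5 uM final), then stimulated with LPS (250 ng/mL final) plus ATP (1.25 mM final); secreted IL-1B measured by AlphaLISA after 16 hr, decreased signal indicating inhibition.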
RORgamma inh = ROR gamma (mouse) transcription inhibition. P51450. Drosophila S2 Gal4-RORgamma UAS-luciferase reporter, 20 h. Potency, µM (doses to about 53.6 µM), for inactives: top-dose activity change, negative = inhibition, most hits filed as inhibitors. 5.4% of 310,000 active. AID 2551; also: potency is read from the fitted curve at half-maximal effect; nearly all actives have a fitted effect of over 60% in size
Target sequence (P51450 whole entry, looked up, the tested form may be a part): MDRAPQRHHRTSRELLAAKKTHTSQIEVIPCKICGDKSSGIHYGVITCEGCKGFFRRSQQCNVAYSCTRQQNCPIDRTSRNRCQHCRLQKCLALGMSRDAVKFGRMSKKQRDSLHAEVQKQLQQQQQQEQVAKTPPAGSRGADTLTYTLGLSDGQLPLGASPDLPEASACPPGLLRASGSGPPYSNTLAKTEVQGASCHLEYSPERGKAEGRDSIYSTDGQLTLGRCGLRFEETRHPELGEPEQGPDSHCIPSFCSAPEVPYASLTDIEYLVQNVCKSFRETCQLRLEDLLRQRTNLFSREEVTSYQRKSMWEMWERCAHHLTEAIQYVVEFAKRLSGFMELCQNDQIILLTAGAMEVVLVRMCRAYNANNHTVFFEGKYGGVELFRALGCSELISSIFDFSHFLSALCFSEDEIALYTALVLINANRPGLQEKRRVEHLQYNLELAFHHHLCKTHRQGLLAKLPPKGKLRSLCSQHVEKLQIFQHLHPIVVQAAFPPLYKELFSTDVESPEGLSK
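Drosophila S2 cells stably expressing Gal4-DBD/mouse RORγ fusion under metallothionein promoter plus UAS-luciferase; compound 1 h, then 700 uM CuSO4 induction for 20 h at ambient temperature; inhibition read as reduced luminescence.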
DT40 TDP1 no CPT = qHTS for Inhibitors of human tyrosyl-DNA phosphodiesterase 1 (TDP1): qHTS in cells in absence of CPT | DT40 Tdp1-/- hTDP1 cells, no CPT, ATP luminescence, 48 h | Potency, µM (top dose mostly 46.2 µM), for inactives: top-dose activity change, negative = growth inhibition, usual class: inhibitors | 15% of 420,000 active | AID 686978, 2013; also: potency is read from the fitted curve at half-maximal effect; nearly all actives have a fitted effect of over 55% in size
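Compound effects on proliferation are scored in DT40 Tdp1-/-;hTDP1 cells in the absence of CPT. ATP levels (CellTiter-Glo luminescence) are recorded after a ≥48 hr, 37 °C incubation.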
* marks the source's active call; other numbers are inactive results; ? = inconclusive; / = no result shown; [ ] = another dose, or the depositor's remark. The list is not random: actives were taken first. Their share in the collection is about 21%. Unless noted, calls follow the shape of the dose curve; as a rule, active = well fitted curve in the direction sought with a large enough effect; inconclusive = small, poorly fitted or top-dose-only effect, or another doubt; inactive = no such curve, though single readings can be large; an effect the other way counts as inactive or inconclusive. % is scaled to controls: 0 for no effect and ±100 for the full control effect.

SMILES	TDP1 cell CPT	VP16 counter	ELG1 repair inh	IL1B secr inh	RORgamma inh	DT40 TDP1 no CPT
CCCOc1ccc(CNC(=O)c2ccc3nc(N4CCOCC4)sc3c2)cc1	-29%	-13%	?	-12	-11%	-10%
OCCC1CN(Cc2ccc(Oc3ncccn3)cc2)CCN1C1CCCC1 (stereo not drawn)	?	-4%	-3%	-16	5%	1%
CCc1nc2ccc(C(=O)N(C)Cc3ccccc3)cn2c1N(C)CCCc1ccccc1	?	/	/	-26	/	13µM*
COC(=O)c1ccc(Cl)c(NS(=O)(=O)c2ccc3c(c2)OCCO3)c1	5.2µM*	16%	-1%	3	-18%	4.1µM*
CN1CCN(S(=O)(=O)c2ccc3ccccc3c2)CC1	1%	4%	-4%	-3	-2%	1%
CN(CC(=O)N1CCN(c2ccccn2)CC1)S(=O)(=O)c1ccc2ccccc2c1	-7%	1%	10µM*	7	1%	-6%
Cc1cc(F)ccc1NC(=O)CN1C(=O)CCc2cc(S(=O)(=O)N3CCOCC3)ccc21	7%	/	/	/	/	3%
Cc1cc(C)nc(/N=C2/NC(=O)CS2)n1	-11%	-1%	13%	25	4%	-9%
CC(=O)c1cn(CC(=O)NCc2ccc3c(c2)OCO3)c2ccccc12	13µM*	5%	?	14	-17%	13µM*
COc1ccc2nc(C(c3ccc(C)cc3)n3c(-c4ccccc4Br)nc4ccccc43)[nH]c2c1 (stereo not drawn)	?	/	/	-17	/	?
CCOC(=O)C1CCN(C(=O)CSc2n[nH]c(-c3ccccc3)n2)CC1	-23%	/	/	/	/	?
Cc1ccc(OCC(=O)Nc2ccc3c(c2)nc(CCN2CCN(c4ccccn4)CC2)n3C)cc1	23µM*	/	/	48	/	21µM*
O=C(Nc1ccc(NC(=O)c2ccccc2F)cn1)c1ccco1	?	13µM*	?	-17	14µM*	?
O=c1c2ccccc2nc2sc3ccccc3n12	?	-8%	?	18	?	13µM*
CCCCn1c(C)cc2c(c1=O)C1O[C@](c3ccc(OC)cc3)(Cc3cc(OC)c(OC)cc31)O2	/	-28%[10 µM]	/	/	10%[10 µM]	/
COc1cc2[nH]c(=O)n(CCCCCC(=O)NCCc3ccccc3)c(=O)c2cc1OC	-16%	/	/	/	/	-14%
CC1=C(C(=O)Nc2ccccc2)C(c2ccco2)C(C#N)=C(SCc2ccccc2)N1 (stereo not drawn)	/	-3%	-25%	/	3%	/
C1=Cc2ccccc2/C1=C\c1ccc(/C=C2\C=Cc3ccccc32)cc1	-2%	/	/	/	/	-9%
Cc1ccc(C(=O)c2coc3ccc(O)c(Cl)c23)cc1	-28%	-3%	?	0	34%	?
CC1CN(c2nc(-c3ccc(Br)cc3)nnc2-c2ccccc2)CC(C)N1 (stereo not drawn)	13µM*	?	-16%	-105*	-2%	10µM*
CCOc1ccc(-n2c(=O)c3c(C)c(C)sc3n(CC(=O)c3ccccc3)c2=O)cc1	13µM*	/	/	/	/	16µM*
CN1C(=O)/C(=C2\SC(N)=NC2=O)c2ccccc21	18µM*	-3%	-5%	-18	8%	26µM*
CN[C@@H](CO)C(=O)NC[C@H]1O[C@@H](n2cnc3c(N)ncnc32)[C@H](O)[C@@H]1O	0%	/	/	7	/	1%
CCOc1cccc(SCc2noc(C(=O)NCC3CCCO3)c2C(=O)O)c1 (stereo not drawn)	-2%	-3%	11%	17	9%	-17%
C[C@@H]1CN([C@@H](C)CO)C(=O)CCCn2cc(nn2)CO[C@H]1CN(C)S(=O)(=O)c1ccc2ccccc2c1	?	/	/	8	/	?
Cc1cn([C@H]2C[C@H](N=[N+]=[N-])[C@@H](CO)O2)c(=O)[nH]c1=O	21µM*	-2%	9%	83	-7%	7.5µM*
